This is part of a sample that, as a whole, favours compounds with a hit. Of some 83,000 tested, about 20% had one in any assay.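 48-hour exposure, single concentration, 96-well plates; percent growth endpoint where 0 means no net growth. Active: below 10.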 The source made the active and inactive calls.
Assays:
Assay in all cases: NCI-60 one-dose screen, 48 h (100 = growth as untreated, 0 = no growth, -100 = all killed)
Conditions in all cases: 10 µM unless noted
[1] = tested on: HCT-15 colon
[2] = tested on: HT29 colon
[3] = tested on: SNB-75 CNS
[4] = tested on: SNB-19 CNS
[5] = tested on: U251 CNS
[6] = tested on: PC-3 prostate
[7] = tested on: SK-MEL-5 melanoma
[8] = tested on: UACC-62 melanoma
[9] = tested on: LOX IMVI melanoma
[10] = tested on: SK-MEL-28 melanoma

Measured: growth

CCn1c2ccc(/C=N/OCCCN(C)C)cc2c2cc(/C=N/OCCCN(C)C)ccc21
inactive: [3] 82.8% | [4] 59.3% | [6] 32.4% | [8] 10.6%
active: [1] -13% | [2] -58.8% | [5] -30.9% | [7] -95.6% | [9] -91.8% | [10] -33.8%

COc1ccc(Cn2cc3c(c2-c2ccccc2)CCCc2cnoc2-3)cc1[N+](=O)[O-]
inactive: [1] 27.3% | [2] 40.8% | [3] 55.8% | [4] 75.6% | [5] 77.5% | [6] 69.5% | [7] 71.5% | [8] 52.1% | [9] 87.8% | [10] 76.9%

O=S(=O)(Nc1cc(Cl)c(F)c(Cl)c1)c1ccc(-c2cnc(C3CC3)o2)cc1
inactive: [1] 35.2% | [2] 13.4% | [4] 44.3% | [5] 30.4% | [6] 25.2% | [7] 28.8% | [8] 42.6% | [9] 43.2% | [10] 66.7%
active: [3] -4.2%

O=C1C[C@@H](c2ccccc2)Oc2c(Cc3ccccc3O)c(O)c(Cc3cc(Cc4cc(Cc5ccccc5O)ccc4O)ccc3O)c(O)c21
inactive: [1] 104% | [2] 128% | [3] 72.7% | [4] 99.7% | [5] 93.7% | [6] 89.1% | [7] 98.6% | [8] 72.7% | [9] 87.2% | [10] 114%

Cc1ccc(/C=C/c2nn3c(-c4ccco4)nnc3s2)cc1
inactive: [1] 96.1% | [2] 103% | [3] 108% | [4] 92.6% | [5] 101% | [6] 98.4% | [7] 98.4% | [8] 90.7% | [9] 105% | [10] 94.1%

O=C1Nc2cc(OC(F)(F)F)ccc2Oc2ccc(-c3ccnc(N4CCNCC4)c3)cc21
inactive: [4] 27.2% | [6] 13.8%
active: [1] -51.4% | [2] -72.7% | [3] -5.02% | [5] -78.6% | [7] -85.3% | [8] -70.7% | [9] -85.8% | [10] -80.9%

CCOC(=O)c1c(NC(=O)c2ccc(C(C)(C)C)cc2)sc2cc(OCCN3CCCCC3)ccc12
inactive: [1] 22.3% | [2] 24.3% | [3] 94.7% | [4] 55.6% | [5] 45.3% | [6] 76.2% | [7] 96.9% | [8] 102% | [10] 104%
active: [9] -74.4%

COc1cc(OC)c(S(N)(=O)=O)cc1C(=O)/C=C/c1ccccc1
active: [9] 3.55%
inactive: [1] 11.3% | [2] 25.3% | [3] 77.4% | [4] 47.5% | [5] 28.5% | [6] 32.9% | [7] 23.2% | [8] 42.8% | [10] 58%

CCN1C(=O)N(CC)C2C1NN=C1SC(c3ccccc3)=CC(=O)N12 (stereo not given)
active: [2] -8.74%
inactive: [1] 19.2% | [3] 14% | [4] 31.8% | [5] 14.5% | [6] 17.1% | [7] 38.2% | [8] 19.4% | [9] 40.1% | [10] 59.5%

O=C1c2c(c3c4cc(O)ccc4oc3c3[nH]c4ccccc4c23)C(=O)N1O
inactive: [1] 15.2% | [4] 16.4% | [6] 12.8% | [10] 19.4%
active: [2] -64.6% | [3] -8.52% | [5] -3.58% | [7] -76.1% | [8] -53.6% | [9] -67.8%

COc1ccccc1/C=C/C(=O)c1nnn(-c2ccc(C(=O)O)cc2)c1C
inactive: [1] 71.6% | [2] 106% | [3] 89.1% | [4] 87.9% | [5] 86.4% | [6] 93.2% | [7] 95.7% | [8] 79.7% | [9] 66.1% | [10] 97.3%

C/C=C/C=C1\C[C@H]2CO[C@H](O2)C1=O
inactive: [1] 80.8% | [2] 108% | [3] 106% | [4] 95.6% | [5] 97.4% | [6] 96.5% | [7] 98.5% | [8] 89.5% | [9] 49.3% | [10] 104%

CC(=O)c1ccc(NC(=O)COc2ccc(C3SCC(=O)N3c3ccc(Br)cc3)cc2)cc1 (stereo not given)
inactive: [1] 98.4% | [2] 107% | [3] 100% | [4] 95.2% | [5] 100% | [6] 91.6% | [7] 96.4% | [8] 79.5% | [9] 92.1% | [10] 104%

Cc1cn(-c2cc(NC(=O)c3cncc(C#Cc4cnc5ccc(O[C@@H]6CCOC6)nn45)c3)cc(C(F)(F)F)c2)cn1
active: [1] -31.2% | [2] -14% | [3] -63.3% | [4] -7.45% | [5] -96.6% | [6] -0.613% | [7] -98.4% | [8] -51.7% | [9] -75.7% | [10] -46.9%

COc1ccc(CN2C(=O)/C(=C/c3nc(CO)cs3)SC2=S)cc1
inactive: [1] 64.2% | [2] 107% | [3] 91.7% | [4] 93.8% | [5] 94% | [6] 86.5% | [7] 97.9% | [8] 73.4% | [9] 42.8% | [10] 107%

Cn1cc(-c2nn3cc(-c4ccncc4)nc3s2)c2cc(Cl)ccc21
active: [1] 5.44% | [2] 4.2%
inactive: [3] 88.6% | [4] 83% | [5] 56.6% | [6] 14.6% | [7] 55.7% | [8] 54.5% | [9] 39.4% | [10] 88.1%

COc1ccc(C(=O)n2cc(C=O)c3ccccc32)cc1
inactive: [1] 87.9% | [2] 118% | [3] 99% | [4] 87.5% | [5] 93.9% | [6] 90.5% | [7] 98.1% | [8] 81.6% | [9] 76.2% | [10] 102%

CC(C)C(=O)Nc1ccc(-c2nc(-c3cccc(O)c3)c(-c3ccnc(Br)c3)[nH]2)cc1
inactive: [1] 65.6% | [2] 41% | [4] 47% | [5] 42.5% | [6] 29.7% | [7] 42.7% | [8] 31.8% | [9] 38.4% | [10] 50.3%
active: [3] 4.68%

N/C(=N\OC(=O)CSc1nc2ccccc2s1)c1ccc2ccccc2c1
inactive: [1] 101% | [2] 103% | [3] 86.7% | [4] 99.9% | [5] 96.4% | [6] 93.6% | [7] 101% | [8] 91.4% | [9] 99.8% | [10] 106%

C#CCOc1ccc(C(Nc2ccc(OC)cc2)c2nnnn2C2CCCCC2)cc1 (stereo not given)
inactive: [1] 97.1% | [2] 101% | [3] 92.6% | [4] 93.3% | [5] 89.9% | [6] 93.8% | [7] 100% | [8] 73.4% | [9] 89.2% | [10] 109%

COc1cc(O)c2c(c1)[C@H]1O[C@@H]1C[C@H](O)[C@H](O)C(=O)/C=C\C[C@H](C)OC2=O
inactive: [1] 28.7% | [2] 12.6% | [3] 87.1% | [4] 81.3% | [5] 72.4% | [6] 66.8% | [9] 32.3%
active: [7] 7.59% | [8] -12.4% | [10] 6.98%

COc1ccc([C@H]2[C@H](O)C(=O)N2c2cc(OC)c(OC)c(OC)c2)cc1O
active: [1] 1.4% | [2] -18.4% | [5] 1.09% | [6] 8.59% | [7] 0.345%
inactive: [3] 45.3% | [4] 29% | [8] 27.9% | [9] 17.1% | [10] 62%

Cc1csc(Nc2cccc(Nc3nc(C)cs3)c2)n1
inactive: [1] 79.1% | [2] 105% | [3] 97.4% | [4] 82.3% | [5] 83.3% | [6] 77.1% | [7] 44.9% | [8] 66.9% | [9] 74.5% | [10] 84.3%

COc1ccc2oc3c4[nH]c5ccccc5c4c4c(c3c2c1)C(=O)N(O)C4=O
inactive: [1] 105% | [2] 104% | [3] 89.1% | [4] 95.2% | [5] 106% | [6] 85.8% | [7] 101% | [8] 94.6% | [9] 116% | [10] 106%

Cc1ccc(-n2cc(/C=C/C(=O)c3ccc(S(C)(=O)=O)cc3)c(-c3ccc(S(C)(=O)=O)cc3)n2)cc1
inactive: [1] 37.6% | [2] 70.5% | [3] 102% | [4] 89.8% | [5] 95.6% | [6] 86.6% | [7] 94.4% | [8] 78.1% | [9] 74.5% | [10] 92.9%

CC(C)=CCC[C@](C)(O)[C@H]1CC[C@]2(C)[C@@H]1CC[C@@H]1[C@@]3(C)CCC(NC(=O)c4ccccc4C(=O)O)C(C)(C)[C@@H]3CC[C@]12C (stereo not given in full)
inactive: [1] 87.7% | [2] 75.5% | [3] 90.2% | [4] 86.3% | [5] 88.6% | [6] 81.5% | [7] 55.4% | [8] 28.7% | [9] 84.3% | [10] 34.3%

COC(=O)Nc1ccc(-c2nc(-c3cccc(O)c3)c(-c3ccnc(Br)c3)[nH]2)cc1
inactive: [1] 51% | [2] 73.7% | [4] 56.2% | [5] 47% | [6] 23.7% | [7] 61.2% | [8] 23.7% | [9] 38% | [10] 58.7%
active: [3] 3.12%

Source: PubChem BioAssay (NCI)
